# Counter-ions that a name gives are not always drawn. Values without a mark were called inactive.
# Columns and labels:
# Settings in all cases: 20 µM
# [1] = tested on: Salmonella enterica typhimurium; experiment: growth AUC normalised to DMSO control (fraction of control); higher = less growth inhibition, active = hit call of the paper
# In short: (§1)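 Hemin and NAD were added to the medium for Haemophilus parainfluenzae. All pathogens, after two anaerobic passages, were inoculated at a starting OD578 of 0.01 into pre-reduced mGAM plates with 20 μM compound and 1% DMSO under breathable seals, and OD578 was read hourly for 24 h in three biological replicates. AUC of each growth curve was obtained with the trapezoidal rule up to the exponential-to-stationary transition and normalised to DMSO controls from the same plate.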
# [2] = tested on: Shigella flexneri; experiment: as above
# In short: as §1
# [3] = tested on: Vibrio cholerae; experiment: as above
# In short: as §1
# [4] = tested on: Yersinia pseudotuberculosis; experiment: as above
# In short: as §1
# [5] = tested on: S. enterica typhimurium WT; experiment: growth AUC normalised to DMSO control (median) (fraction of control); higher = less growth inhibition, active = hit call of the paper
# In short: (§2)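 In 96-well plates of mGAM seeded at OD578 0.01, strains that had been passaged twice overnight without oxygen were exposed to approved-drug library compounds at 20 μM with 1% DMSO. Hourly OD578 readings were taken for 24 h in an anaerobic incubator. The trapezoidal-rule area under the curve, with curves truncated at entry into stationary phase, was expressed relative to same-plate vehicle wells as the median of three biological replicates.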
# [6] = tested on: P. vulgatus RND KO; experiment: as above
# In short: as §2
# [7] = tested on: P. vulgatus WT; experiment: as above
# In short: as §2
# [8] = tested on: S. enterica typhimurium tolC KO; experiment: as above
# In short: as §2
# 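Throughout, for growth AUC normalised to DMSO control (median): active when median AUC fell below 0.1.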
Structure (SMILES),growth AUC normalised to DMSO control [1],growth AUC normalised to DMSO control [2],growth AUC normalised to DMSO control [3],growth AUC normalised to DMSO control [4],growth AUC normalised to DMSO control [5],growth AUC normalised to DMSO control [6],growth AUC normalised to DMSO control [7],growth AUC normalised to DMSO control [8]
CCOc1ccc2ccccc2c1C(=O)N[C@@H]1C(=O)N2[C@@H]1SC(C)(C)[C@@H]2C(=O)O [Nafcillin sodium salt monohydrate],0.981,0.973,0.96,0.967,1,–,–,–
C(=C\c1ccccc1)/CN1CCN(C(c2ccccc2)c2ccccc2)CC1 [Cinnarizine],0.986,0.925,0.895,0.976,0.997,1.01,1,0.965
CN1CCC(OC(c2ccccc2)c2ccccc2)CC1 [Diphenylpyraline hydrochloride],0.988,0.996,0.962,0.987,0.987,0.994,1,0.983
NC(=O)c1cc[n+](CC2=C(C(=O)[O-])N3C(=O)[C@@H](NC(=O)[C@@H](c4ccccc4)S(=O)(=O)O)[C@H]3SC2)cc1 [Cefsulodin sodium salt],0.944,0.999,0.976,0.865 (active),1,–,0.983,0.978
O=c1[nH]cnc2c1ncn2[C@H]1CC[C@@H](CO)O1 [Didanosine],–,1.01,1.04,0.73 (active),0.992,1,0.973,0.949
CN(Cc1cnc2nc(N)nc(N)c2n1)c1ccc(C(=O)N[C@@H](CCC(=O)O)C(=O)O)cc1 [Amethopterin],0.983,0.948,0.912,0.982,0.997,–,0.916,0.7
CN/C(=N\CCSCc1nc[nH]c1C)NC#N [Cimetidine],–,0.992,1,1,1,0.995,1.02,0.996
CN1C(C(=O)Nc2ccccn2)=C(O)c2sccc2S1(=O)=O [Tenoxicam],–,0.94,0.791 (active),0.993,1,0.97,0.969,0.956
O=c1[nH]c(=O)n([C@H]2C[C@H](O)[C@@H](CO)O2)cc1C(F)(F)F [Trifluridine],–,1.01,1.05,0.997,0.964,0.13,0.123,0.958
NS(=O)(=O)c1cc(C(=O)O)c(NCc2ccco2)cc1Cl [Furosemide],0.996,1.01,1.01,1.01,1.02,1.05,1.06,1.02
C[C@]1(Cn2ccnn2)[C@H](C(=O)O)N2C(=O)C[C@H]2S1(=O)=O [Tazobactam],0.986,0.976,0.972,0.99,0.99,–,0.57,1
CC(=O)OCC(=O)[C@@]12OC3(CCCC3)O[C@@H]1C[C@H]1[C@@H]3CCC4=CC(=O)C=C[C@]4(C)[C@@]3(F)[C@@H](O)C[C@@]12C [Amcinonide],1.01,1.02,1.04,1.04,1.01,0.993,0.991,0.988
CC(=O)[C@H]1CC[C@H]2[C@@H]3CCC4=CC(=O)CC[C@]4(C)[C@H]3CC[C@]12C [Progesterone],–,1.01,1,1,1.02,0.0182 (active),0.612,0.918
CCn1cc(C(=O)O)c(=O)c2cnc(N3CCNCC3)nc21 [Pipemidic acid],–,0.113 (active),0.0338 (active),0.0731 (active),0.107,1.02,0.996,0.04 (active)
N=C(N)c1ccc(OCCCCCOc2ccc(C(=N)N)cc2)cc1 [Pentamidine isethionate],–,0.984,1.02,1.02,0.999,0.591,0.749,0.985
C[C@]12C[C@H](O)[C@H]3[C@@H](CCC4=CC(=O)CC[C@@]43C)[C@@H]1CC[C@@H]2C(=O)CO [Corticosterone],1,0.978,0.984,0.996,1.02,1,1.01,1

# Source: the supplement of paper PMC12350171
